NS1 function inh: inhibitors of influenza NS1 protein function | Potency, µM (top dose mostly 46.1 µM), inactives show at the top dose activity, positive = more growth | AID 2326 | actives 0.4% (n = 270,000); calls by dose curve; note: potency is the fitted concentration of half-maximal effect; actives are rising curves; nearly all actives have a fitted effect of over 50% in size
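Read-out: OD600 growth recovery of NS1-expressing budding yeast. Cells grown overnight at 30C in -URA glucose medium, washed, resuspended and diluted 1:100 in 2% galactose assay medium, pH 6.0. Same strain lacking NS1 served as positive control.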
Cycloheximide cs: affects cycloheximide protein synthesis inhibition readout, counter-screen. AID 2314. cell reporter, cycloheximide protein synthesis inhibition counterscreen. actives 12% (n = 300,000). max response, %; in the data active = max response mostly above about 13%, no sharp cut-off; inactive = mostly below about 14%; note: read at 38.3 µM for the half of the compounds with a filed dose; 0% is about no effect
Giardia FBPA inh: inhibitors of Giardia lamblia fructose-1,6-bisphosphate aldolase; A8B2U2; purified Giardia FBPA; Potency, µM (series often up to 59.6 µM), inactives show at the highest dose activity, negative = inhibition, most hits filed as inhibitors; actives 0.71% (n = 290,000); AID 2451; note: potency is the fitted concentration of half-maximal effect; % is set by controls: 0 for no effect and ±100 for the full control effect; nearly all actives have a fitted effect of over 55% in size
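Giardia FBPA (40 nM reagent) was preincubated 10 min at RT with compound (up to 57.5 uM final), then substrate plus GAPDH/TPI/NAD/arsenate coupling system with diaphorase/resazurin was added; resorufin fluorescence (525/598 nm) was read after 20 min.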
Shiga toxin inh: inhibitors of Shiga toxin in Vero cells; Vero cells, Shiga toxin protein synthesis inhibition reporter; inhibition, % at 38.7 µM; actives 9.2% (n = 290,000); AID 2315; in the data active = inhibition mostly above about 28%, no sharp cut-off; inactive = mostly below about 43%; note: 0% is about no effect
LmPK inh: blocks Leishmania mexicana pyruvate kinase activity; Q27686; purified LmPK, Kinase-Glo ATP luminescence, 1 h; Potency, µM (titrated, usually from 57.5 µM), for the others: at the highest dose activity change, negative = inhibition, hits mostly inhibitors; actives 0.37% (n = 290,000); note: potency is the fitted concentration of half-maximal effect; % is set by controls: 0 for no effect and ±100 for the full control effect
Target sequence (Q27686 whole entry, looked up): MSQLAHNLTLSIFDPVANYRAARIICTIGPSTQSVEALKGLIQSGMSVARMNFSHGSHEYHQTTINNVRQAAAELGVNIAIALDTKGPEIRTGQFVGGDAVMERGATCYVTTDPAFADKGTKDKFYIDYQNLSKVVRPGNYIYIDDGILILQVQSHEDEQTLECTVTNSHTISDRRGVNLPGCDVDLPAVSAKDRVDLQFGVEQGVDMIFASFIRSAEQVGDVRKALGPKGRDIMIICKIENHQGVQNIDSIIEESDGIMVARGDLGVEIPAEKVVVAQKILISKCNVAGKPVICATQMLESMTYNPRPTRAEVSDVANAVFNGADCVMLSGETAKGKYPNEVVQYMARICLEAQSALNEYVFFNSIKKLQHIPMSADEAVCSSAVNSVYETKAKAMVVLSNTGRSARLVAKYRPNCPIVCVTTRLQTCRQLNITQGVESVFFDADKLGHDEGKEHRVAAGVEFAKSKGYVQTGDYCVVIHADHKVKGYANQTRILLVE
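0.1 nM LmPK, 0.5 mM PEP, 0.1 mM ADP; 50 mM imidazole pH 7.2, 7 mM MgCl2, 50 mM KCl; 1 h RT. Kinase-Glo luminescence readout, normalized to no-enzyme (full inhibition) and uninhibited wells.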
* hit, by the source's call; [ ] = remark or other dose. Only some compounds are listed: those with a hit (about 14% of all), similar ones and a draw of the others. Unless noted, calls come from the whole dose curve; as a rule, active = well fitted curve in the direction sought with a large enough effect; inconclusive = small, poorly fitted or top-dose-only effect, or another doubt; inactive = no such curve, though single readings can be large; an effect the other way counts as inactive or inconclusive.

For O=c1c2c(nc3cc(-c4ccccc4Cl)[nH]n13)CCS2 the results were NS1 function inh 9%, Cycloheximide cs 38*, Giardia FBPA inh inconclusive, Shiga toxin inh 78* and LmPK inh -12%.
Screening Cc1ccc(NC(=O)c2cncc(Br)c2)c([N+](=O)[O-])c1 returned NS1 function inh 2%, Cycloheximide cs 11*, Giardia FBPA inh 4%, Shiga toxin inh 77* and LmPK inh 4%.
`CCOc1ccc(C[C@H]2NC(=O)CCSSC[C@@H](C(=O)N3CCC[C@H]3C(=O)N[C@@H](CCCN)C(=O)NCC(N)=O)NC(=O)[C@H](CC(N)=O)NC(=O)[C@H]([C@@H](C)O)NC(=O)[C@H]([C@@H](C)CC)NC2=O)cc1` gave Cycloheximide cs -10, Giardia FBPA inh 2% and Shiga toxin inh 19.
For CCCCc1ccc(NC(=O)COCC)cc1 the results were NS1 function inh -5%, Cycloheximide cs 50*, Giardia FBPA inh -1%, Shiga toxin inh 44* and LmPK inh -9%.
`c1ccc2[nH]c(NCCCc3cnc[nH]3)nc2c1` gave Cycloheximide cs 13, Giardia FBPA inh inconclusive and Shiga toxin inh -9.
Screening O/N=C/c1ccccc1OCc1ccc(Cl)cc1 returned NS1 function inh -109%, Cycloheximide cs 44*, Giardia FBPA inh 2%, Shiga toxin inh 63* and LmPK inh 1%.
COc1cc(C2CC(=O)N3CN(c4ccccc4C)CSC3=C2C#N)cc(OC)c1OC (stereo unspecified) was read as NS1 function inh -15%, Cycloheximide cs -1, Giardia FBPA inh 4.5µM*, Shiga toxin inh -7 and LmPK inh -3%.
Screening Cc1ccc(S(=O)(=O)N[C@H]2COC(=O)C/C=C\[C@H](C)[C@@H](NS(=O)(=O)c3ccc(C)cc3)COC(=O)C/C=C\[C@@H]2C)cc1 returned Giardia FBPA inh 3%[12.9 µM].
For Cn1c(=O)c2c(nc3sccn32)n(C)c1=O the results were NS1 function inh 0%, Cycloheximide cs 20*, Giardia FBPA inh -2%, Shiga toxin inh 11 and LmPK inh -6%.
Screening NC1(C(=O)NC2(C(=O)O)CCCC2)CCCC1 returned NS1 function inh -3%.
O=C(Nc1ccc(Oc2ccccc2)nc1)C1CCCCN1Cc1ccco1 (stereo unspecified) was read as NS1 function inh -5%, Cycloheximide cs 0, Shiga toxin inh -21 and LmPK inh -11%.
`Cc1nn(-c2ccccc2)c(N)c1Sc1ccc([N+](=O)[O-])cc1` gave NS1 function inh -42%, Cycloheximide cs 20*, Giardia FBPA inh -13%, Shiga toxin inh 12 and LmPK inh 6%.
O=C(O)[C@H]1[C@H]2C[C@H]3c4[nH]c5ccccc5c4CCN3C[C@@H]2CC[C@@H]1O was read as Giardia FBPA inh -28%.
For CC1CC=CC2C1C(=O)N(Cc1ccccc1)C2c1ccc(F)c(-c2ccc(N(C)C)cc2)c1 (stereo unspecified) the results were Cycloheximide cs 13, Giardia FBPA inh 0% and Shiga toxin inh 0.
Screening O=c1nc(/C=C/c2ccc(O)c(O)c2)oc2ccccc12 returned NS1 function inh -1%, Cycloheximide cs 25*, Giardia FBPA inh -16%, Shiga toxin inh 38 and LmPK inh -5%.
CCOc1ccc(/C=N/n2cc(-c3ccccc3)[nH]c2=S)cc1 was read as NS1 function inh -6%, Cycloheximide cs 19*, Giardia FBPA inh 3%, Shiga toxin inh 28 and LmPK inh -7%.
O=C(CCN1C(=O)/C(=C\C=C\c2ccccc2)SC1=S)Nc1ccc(C(=O)O)cc1 was read as NS1 function inh 17%, Cycloheximide cs 15*, Shiga toxin inh 29 and LmPK inh -2%.
Screening O=C(c1ccc(F)cc1)C1CCN(Cc2ccc(F)cc2)CC1 returned NS1 function inh -29%, Cycloheximide cs -4, Giardia FBPA inh -4%, Shiga toxin inh 8 and LmPK inh 2%.
For CC(C)CC(=O)Nc1ccc2oc(-c3ccncc3)nc2c1 the results were NS1 function inh -12%, Cycloheximide cs 24*, Giardia FBPA inh 4%, Shiga toxin inh 59* and LmPK inh -3%.
Screening CCC(=O)NC(Cc1ccccc1)c1nc2ccccc2[nH]1 (stereo unspecified) returned NS1 function inh 13%, Cycloheximide cs 12, Giardia FBPA inh -9%, Shiga toxin inh 11 and LmPK inh 1%.
Screening COc1ccc(-c2nc3cnc(N(C)C)nc3n(C)c2=O)cc1 returned Giardia FBPA inh 1%.
`O=C(O)c1ccc2c(c1)C(=O)N([C@H](Cc1ccc(O)c(O)c1)C(=O)O)C2=O` gave Cycloheximide cs -6, Giardia FBPA inh -15% and Shiga toxin inh -4.
Screening Cc1cc(Cl)c2oc(C(=O)NCCN3CCCCC3CO)c(C)c2c1 (stereo unspecified) returned NS1 function inh 17%, Cycloheximide cs 15*, Giardia FBPA inh 0%, Shiga toxin inh 27 and LmPK inh 2%.
Screening Cc1ccnc(SCC(=O)c2ccc(Br)s2)n1 returned Cycloheximide cs 36*, Giardia FBPA inh -4%, Shiga toxin inh 37 and LmPK inh -6%.
`COc1ccc(C(=O)N=c2sc3ccccc3n2C)cc1OC` gave NS1 function inh -7%, Cycloheximide cs 20, Giardia FBPA inh -9%, Shiga toxin inh 32 and LmPK inh 3%.
Cc1ccc(C(=O)N/C(=C\c2sccc2C)C(=O)NCc2ccco2)cc1 was read as NS1 function inh 0%, Cycloheximide cs -3, Giardia FBPA inh 4%, Shiga toxin inh -4 and LmPK inh 1%.
`N#CC(c1ccccc1O)N1N=C(c2ccccc2)CC1c1ccccc1` (stereo unspecified) gave NS1 function inh 0%, Cycloheximide cs 63*, Giardia FBPA inh -30%, Shiga toxin inh 97* and LmPK inh -7%.
`N#Cc1ccc(CN2CCC3(CCNCC3)CC2)cc1` gave Giardia FBPA inh 0%.
O=S(=O)(N/N=C/c1ccc2c(c1)OCO2)c1ccc(Br)cc1 was read as NS1 function inh 7%, Cycloheximide cs -1, Shiga toxin inh -25 and LmPK inh 0%.
For CC[C@H]1C2=C3C(CC[C@H]4C(OC)OC[C@](C)([C@@H]34)N(C(=O)OC(C)(C)C)C2)C(CO)C1CO (stereo partly specified) the results were Giardia FBPA inh 0%.
Screening CN1CCN(c2nc(-c3cc4ccccc4o3)cs2)CC1 returned NS1 function inh 1%, Cycloheximide cs 48*, Giardia FBPA inh -2%, Shiga toxin inh 85* and LmPK inh 5%.
For CCCc1cc(C(=O)NNC(=S)NC2CCCCC2)cs1 the results were NS1 function inh 3%, Cycloheximide cs 22*, Shiga toxin inh 34 and LmPK inh -11%.

Bioassay records deposited in PubChem BioAssay by National Center for Advancing Translational Sciences (NCATS).
